Results filed as inconclusive are left out. The source made the active and inactive calls. Unless noted, calls come from the whole dose curve; as a rule, active = well fitted curve in the direction sought with a large enough effect in the repeat runs; inconclusive = weak or mixed curves; inactive = no such curve, though single readings can be large; an effect the other way counts as inactive or inconclusive.
Assays:
[1] = target: Peroxisome proliferator-activated receptor delta (Homo sapiens) (UniProt Q03181); experiment: qHTS assay to identify small molecule agonists of the peroxisome proliferator-activated receptor delta (PPARd) signaling pathway (AID 743212; calls by dose curve)
Method in brief: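 Cells expressing a UAS-driven beta-lactamase reporter (PPARd-bla HEK293H) were given test compounds after a 5 h settle and kept at 37 C. Reporter activity was then measured as FRET fluorescence using LiveBLAzer B/G substrate.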

[2] = qHTS assay to identify small molecule antagonists of the peroxisome proliferator-activated receptor delta (PPARd) signaling pathway - cell viability counter screen (AID 743213); note: nearly all actives have a fitted effect of over 50% in size
Method in brief: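 Viability counter-screen, qHTS format: PPARd-bla HEK293H, L165041 300 nM final, 17 h compound exposure at 37 C, CellTiter-Glo luminescence after 30 min RT.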

[3] = target: Peroxisome proliferator-activated receptor delta (Homo sapiens) (UniProt Q03181); experiment: qHTS assay to identify small molecule antagonists of the peroxisome proliferator-activated receptor delta (PPARd) signaling pathway (AID 743215; active = well fitted inhibition curve with a large enough effect in the signal ratio in the repeat runs, not every such curve was filed as active; the % refers to the signal ratio;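 note: cells stimulated with agonist L165041 at 300 nM final during compound exposure; series mostly up to about 62 µM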)
Method in brief: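 Fluorescence from cleaved LiveBLAzer B/G FRET substrate (2 h, room temperature) reports PPARd-driven beta-lactamase in HEK293H UAS-bla cells. Cells had been treated 17 h at 37 C with compound plus 300 nM final L165041.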

[4] = qHTS assay to identify small molecule agonists of the farnesoid-X-receptor (FXR) signaling pathway - cell viability counter screen (AID 743218); note: nearly all actives have a fitted effect of over 45% in size
Method in brief: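 Readout: CellTiter-Glo luminescence, 30 min RT, multiplexed after the FXR-bla FRET reading. HEK 293T FXR-UAS-bla cells received compound 5 h post-plating and were incubated 16 h at 37 C.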

[5] = qHTS assay to identify small molecule antagonists of the farnesoid-X-receptor (FXR) signaling pathway - cell viability counter screen (AID 743221; active = well fitted cell-killing curve with a large enough effect in the repeat runs, not every such curve was filed as active; note: nearly all actives have a fitted effect of over 50% in size)
Method in brief: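 Luminescence from CellTiter-Glo measures cytotoxicity in GeneBLAzer FXR-UAS-bla HEK 293T cells. Cells were exposed to compounds with 50 uM chenodeoxycholic acid (final) for 16 h at 37 C, in wells also used for the reporter readout.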

[6] = target: Vitamin D3 receptor (Homo sapiens) (UniProt P11473); experiment: qHTS assay to identify small molecule agonists of the vitamin D receptor (VDR) signaling pathway (AID 743222; calls by dose curve)
Method in brief: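 Following 4 h attachment at 37C, VDR-bla cells (2,000 per well) received DMSO-dissolved compounds or controls. After 16 h incubation, LiveBLAzer B/G FRET substrate was added and fluorescence read 2 h later at room temperature.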

[7] = target: Vitamin D3 receptor (Homo sapiens) (UniProt P11473); experiment: qHTS assay to identify small molecule antagonists of the vitamin D receptor (VDR) signaling pathway (AID 743223; active = well fitted inhibition curve with a large enough effect in the signal ratio in the repeat runs, not every such curve was filed as active; the % refers to the signal ratio)
Method in brief: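 Antagonist mode uses 1alpha,25-dihydroxyvitamin D3 at 3 nM final as stimulus. VDR-bla cells receive compounds in DMSO, incubate 16 h at 37C, then a beta-lactamase FRET substrate for 2 h at room temperature before fluorescence measurement.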

[8] = qHTS assay to identify small molecule agonists of the vitamin D receptor (VDR) signaling pathway - cell viability counter screen (AID 743224); note: series mostly up to about 63 µM; nearly all actives have a fitted effect of over 50% in size
Method in brief: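 In parallel with the bla FRET readout, cytotoxicity toward VDR-bla cells after 16 h compound exposure was assessed by CellTiter-Glo, with luminescence recorded after a 30 min room-temperature incubation.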

[9] = target: Bile acid receptor (Homo sapiens) (UniProt Q96RI1); experiment: qHTS assay to identify small molecule antagonists of the farnesoid-X-receptor (FXR) signaling pathway (AID 743217; active = well fitted inhibition curve with a large enough effect in the signal ratio in the repeat runs, not every such curve was filed as active; the % refers to the signal ratio)
Method in brief: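 FRET fluorescence after 2 h room-temperature LiveBLAzer loading gives the readout. Prior step: FXR-bla HEK 293T cells, seeded and incubated 5 h, received test compounds plus 50 uM final CDCA for 16 h at 37 °C.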

[10] = target: Bile acid receptor (Homo sapiens) (UniProt Q96RI1); experiment: qHTS assay to identify small molecule agonists of the farnesoid-X-receptor (FXR) signaling pathway (AID 743220; active = well fitted activation curve with a large enough effect in the signal ratio in the repeat runs, not every such curve was filed as active; the % refers to the signal ratio)
Method in brief: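 FXR-UAS-bla HEK 293T cells carrying a UAS-driven beta-lactamase reporter were plated for 5 h at 37C/5% CO2, then exposed to DMSO-dissolved Tox21 10K compounds for 16 h at 37C. A LiveBLAzer B/G FRET substrate was loaded for 2 h at room temperature before fluorescence reading.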
% is set by controls: 0 for no effect and ±100 for the full control effect.

Bile acid receptor (Homo sapiens), sequence (Q96RI1 whole entry, looked up): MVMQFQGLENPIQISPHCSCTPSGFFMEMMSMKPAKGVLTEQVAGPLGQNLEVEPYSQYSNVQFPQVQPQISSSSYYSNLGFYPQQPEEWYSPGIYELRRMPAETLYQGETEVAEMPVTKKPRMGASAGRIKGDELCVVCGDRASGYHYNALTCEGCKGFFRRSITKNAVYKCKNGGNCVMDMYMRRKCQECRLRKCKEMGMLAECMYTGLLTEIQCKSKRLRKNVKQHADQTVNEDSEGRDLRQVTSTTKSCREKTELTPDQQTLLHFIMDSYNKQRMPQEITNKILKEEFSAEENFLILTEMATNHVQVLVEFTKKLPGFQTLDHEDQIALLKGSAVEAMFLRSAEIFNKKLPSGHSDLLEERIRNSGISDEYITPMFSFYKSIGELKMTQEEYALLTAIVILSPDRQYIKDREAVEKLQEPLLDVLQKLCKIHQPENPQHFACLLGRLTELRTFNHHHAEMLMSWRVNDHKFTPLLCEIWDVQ
Peroxisome proliferator-activated receptor delta (Homo sapiens), sequence (Q03181 whole entry, looked up): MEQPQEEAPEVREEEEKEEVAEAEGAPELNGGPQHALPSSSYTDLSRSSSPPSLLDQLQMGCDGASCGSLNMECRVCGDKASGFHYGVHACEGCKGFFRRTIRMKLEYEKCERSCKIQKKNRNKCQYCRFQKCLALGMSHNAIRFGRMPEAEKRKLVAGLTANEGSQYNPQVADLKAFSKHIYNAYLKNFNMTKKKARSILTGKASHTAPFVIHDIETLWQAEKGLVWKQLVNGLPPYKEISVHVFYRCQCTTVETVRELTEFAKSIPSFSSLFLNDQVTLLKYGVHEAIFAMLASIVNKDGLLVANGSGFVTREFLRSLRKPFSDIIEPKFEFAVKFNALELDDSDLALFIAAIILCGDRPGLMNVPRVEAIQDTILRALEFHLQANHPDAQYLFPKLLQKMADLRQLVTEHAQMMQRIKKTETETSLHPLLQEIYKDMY
Vitamin D3 receptor (Homo sapiens), sequence (P11473 whole entry, looked up): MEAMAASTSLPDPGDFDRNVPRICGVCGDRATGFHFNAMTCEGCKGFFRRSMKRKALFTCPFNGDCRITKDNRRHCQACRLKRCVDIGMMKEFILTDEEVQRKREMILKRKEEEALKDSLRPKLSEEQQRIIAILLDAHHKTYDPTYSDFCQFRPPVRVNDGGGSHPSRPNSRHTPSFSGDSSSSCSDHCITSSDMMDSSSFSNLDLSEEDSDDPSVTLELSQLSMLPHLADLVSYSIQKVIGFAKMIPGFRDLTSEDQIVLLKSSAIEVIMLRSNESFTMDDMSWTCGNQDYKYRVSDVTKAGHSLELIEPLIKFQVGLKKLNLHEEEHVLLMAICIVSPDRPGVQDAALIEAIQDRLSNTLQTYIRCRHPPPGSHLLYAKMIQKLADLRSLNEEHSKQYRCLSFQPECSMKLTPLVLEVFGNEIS

CCCCCCCC(=O)N(C)C
inactive: outcome [1] | outcome [2] | outcome [3] | outcome [4] | outcome [5] | outcome [6] | outcome [7] | outcome [8]

CC(O)CCCCn1c(=O)c2c(ncn2C)n(C)c1=O (stereo not drawn)
inactive: outcome [1] | outcome [2] | outcome [3] | outcome [4] | outcome [5] | outcome [6] | outcome [7] | outcome [8]

O=c1c(O)c(O)c1=O
inactive: outcome [1] | outcome [2] | outcome [3] | outcome [4] | outcome [5] | outcome [6] | outcome [7] | outcome [8]

NNC(=O)OCc1ccccc1
inactive: outcome [1] | outcome [2] | outcome [3] | outcome [4] | outcome [5] | outcome [6] | outcome [7] | outcome [8]

C=CC(C)(CCC=C(C)C)OC(=O)C(C)C (stereo not drawn)
inactive: outcome [1] | outcome [2] | outcome [3] | outcome [4] | outcome [5] | outcome [6] | outcome [7] | outcome [8]

CCCCCCC(=O)c1ccccc1
inactive: outcome [1] | outcome [2] | outcome [3] | outcome [9] | outcome [10] | outcome [5] | outcome [8]

C=CCN1CCc2nc(N)sc2CC1
inactive: outcome [1] | outcome [2] | outcome [3] | outcome [4] | outcome [5] | outcome [6] | outcome [7] | outcome [8]

CC/C=C/CCCCCCCCCCOC(C)=O
inactive: outcome [1] | outcome [2] | outcome [3] | outcome [4] | outcome [5] | outcome [6] | outcome [7] | outcome [8]

COc1cc(NS(=O)(=O)c2ccc(N)cc2)ncn1
inactive: outcome [1] | outcome [2] | outcome [3] | outcome [4] | outcome [5]

O=Cc1ccccc1S(=O)(=O)O
inactive: outcome [1] | outcome [2] | outcome [3] | outcome [4] | outcome [5] | outcome [6] | outcome [7] | outcome [8]

CC(C)(C)C(=O)NCCCC(=O)O
inactive: outcome [1] | outcome [2] | outcome [3] | outcome [4] | outcome [5] | outcome [6] | outcome [7] | outcome [8]

CCCCCC(CC)OC(=O)CCCOc1ccc(Cl)cc1Cl (stereo not drawn)
inactive: outcome [1] | outcome [2] | outcome [3] | outcome [4] | outcome [5] | outcome [6] | outcome [7] | outcome [8]

Cc1cc(C)c(N)c(Cl)c1
inactive: outcome [1] | outcome [2] | outcome [3] | outcome [4] | outcome [5] | outcome [6] | outcome [7] | outcome [8]

CN(C)CCc1c[nH]c2ccc(CS(=O)(=O)N3CCCC3)cc12
inactive: outcome [1] | outcome [2] | outcome [3] | outcome [4] | outcome [5] | outcome [6] | outcome [7] | outcome [8]

CC(C)(Sc1cc(C(C)(C)C)c(O)c(C(C)(C)C)c1)Sc1cc(C(C)(C)C)c(O)c(C(C)(C)C)c1
inactive: outcome [1] | outcome [2] | outcome [3] | outcome [4] | outcome [5] | outcome [6] | outcome [7] | outcome [8]

CCCCN(CCCC)CCCCCCN(CCCC)CCCC
inactive: outcome [1] | outcome [2] | outcome [3] | outcome [4] | outcome [5]

CN(C)CCCN(C)C
inactive: activation [1] -1.31% [at 5.95 µM] | viability change, negative = cytotoxic [2] 1.43% [at 6.26 µM] | ratio activity, negative = inhibition [3] 5.28% [at 6.26 µM] | viability change, negative = cytotoxic [4] 2.3% [at 5.95 µM] | activity change, negative = cytotoxicity [5] 0.644% [at 5.95 µM] | activation [6] -2.68% [at 6.01 µM] | activity change, negative = inhibition [7] -1.32% [at 6.95 µM] | activity change, negative = cytotoxicity [8] 0.624% [at 5.95 µM]

O=CN1CCCCC1
inactive: outcome [1] | outcome [2] | outcome [3] | outcome [4] | outcome [5] | outcome [6] | outcome [7] | outcome [8]

CC(C)(C)C(=O)CCc1ccc(Cl)cc1
inactive: outcome [1] | outcome [2] | outcome [3] | outcome [4] | outcome [5] | outcome [6] | outcome [7] | outcome [8]

CCc1ncc(C)[nH]1
inactive: outcome [1] | outcome [2] | outcome [3] | outcome [4] | outcome [10] | outcome [5] | outcome [6] | outcome [7] | outcome [8]

C[C@@H]1NC(=O)[C@@H](N)CNC(=O)[C@H](C2CCNC(N)=N2)NC(=O)/C(=C/NC(N)=O)NC(=O)[C@H](CNC(=O)C[C@@H](N)CCCN)NC1=O (stereo partly drawn)
inactive: activation [1] 1.73% [at 0.55 µM] | viability change, negative = cytotoxic [2] 5.77% [at 0.575 µM] | ratio activity, negative = inhibition [3] 1.43% [at 0.575 µM] | viability change, negative = cytotoxic [4] -0.66% [at 0.55 µM] | activity change, negative = cytotoxicity [5] 2.18% [at 0.55 µM] | activation [6] 3.13% [at 0.554 µM] | activity change, negative = inhibition [7] 8.64% [at 0.628 µM] | activity change, negative = cytotoxicity [8] -2.65% [at 0.55 µM]

CCCC(=O)CC
inactive: outcome [1] | outcome [2] | outcome [3] | outcome [4] | outcome [5] | outcome [6] | outcome [7] | outcome [8]

O=C1Nc2ccccc2C1=O
inactive: outcome [1] | outcome [2] | outcome [3] | outcome [4] | outcome [5] | outcome [6] | outcome [7] | outcome [8]

CC(C)OC(=O)C(C(=O)OC(C)C)=C1SC=CS1
inactive: outcome [1] | outcome [2] | outcome [3] | outcome [4] | outcome [5] | outcome [6] | outcome [7] | outcome [8]

CCCOc1ccc(C(=O)OCCN(CC)CC)cc1N
inactive: outcome [1] | outcome [2] | outcome [3] | outcome [4] | outcome [5] | outcome [6] | outcome [7] | outcome [8]

Cc1ccc(S(=O)(=O)NC(=O)NN2CC3CCCC3C2)cc1 (stereo not drawn)
inactive: outcome [1] | outcome [2] | outcome [3] | outcome [4] | outcome [5] | outcome [6] | outcome [7] | outcome [8]

Nc1cc(S(=O)(=O)O)ccc1O
inactive: outcome [1] | outcome [2] | outcome [3] | outcome [4] | outcome [5] | outcome [6] | outcome [7] | outcome [8]

COc1cc(S(N)(=O)=O)cc(C(=O)O)c1OC
inactive: outcome [1] | outcome [2] | outcome [3] | outcome [4] | outcome [5] | outcome [6] | outcome [7] | outcome [8]
